# Source: PubChem BioAssay AID1850 (Southern Research Specialized Biocontainment Screening …, 2009)
# Screen size: about 310,000 compounds; about 1,000 (0.32%) were called active. Not all results are given here. Measured potencies and affinities stand elsewhere. Values without a mark were called inactive. The rule behind the calls is not given here.
# Experiment: PhoP regulon inhibitors, Salmonella typhi PhoP promoter GFP reporter, confirmatory (AID 1850);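 note: 0% = induced wells with vehicle and 100% = uninduced wells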
# Conditions: fluorescence, 4 h, at 50 µM, active compounds read high
row,Structure (SMILES),inhibition
1,CC(C)C(C(=O)NCC1CCCO1)N(C(=O)CNS(=O)(=O)c1ccc(F)cc1)C1CCCCC1 (centres undefined),-5.01%
2,Cc1ccccc1NC1=NC(C)(C)N=C(N)N1,2.17%
3,Cc1cccc(NC2=NC(C)(C)N=C(N)N2)c1,-5.24%
4,Cc1cccc(C)c1NC1=NC(C)(C)N=C(N)N1,-2.14%
5,CC1(C)N=C(N)NC(Nc2ccccc2)=N1,3.29%
6,CCCCC(=O)N/N=C/c1ccc(N2CCOCC2)c([N+](=O)[O-])c1,5.66%
7,O=C(c1cc(Cl)cc(Cl)c1)N1CCN(c2cc(C(F)(F)F)nc3ccccc23)CC1,0.46%
8,CN1N=C(C(C)(C)C)CC1=O,-12.7%
9,OCCC1CN(Cc2nc3ccccc3[nH]2)CCN1C1CCCC1 (centres undefined),3.25%
10,COc1cc(C(=O)O/N=C2/C=C(C)C(=O)C=C2C)cc(OC)c1OC,-6.02%
11,COc1cc(C(=O)ON=C2C=C(C)C(=O)C(C)=C2)cc(OC)c1OC,-6.42%
12,CCc1ccccc1N(CC(=O)N1CCCC1)S(C)(=O)=O,6.01%
13,CCNc1c2c(nc3ccccc13)CC(C)(C)CC2=O,-3.19%
14,Cc1c2c(nc3ccccc13)CC(C)(C)CC2=O,-15.3%
15,CCC(=NCc1cccnc1)c1c(O)n(-c2ccc(C)cc2)c(=O)[nH]c1=O,-4.52%
16,O=C(COc1ccc2c3c(c(=O)oc2c1)CCC3)N[C@@H](CSCc1ccccc1)C(=O)O,11.7%
17,N#C/C(=C\c1cc(O)c(O)c(O)c1)C(N)=O,5.26%
18,CCOC(=O)c1ccc(CNCc2ccc(C)cc2)cc1,-2.32%
19,CCOC(=O)c1ccc(CNCc2ccccc2)cc1,-2.61%
20,Cc1noc(C)c1COc1ccc(C(=O)N2CCN(S(=O)(=O)c3ccc(Cl)cc3)CC2)cc1,-8.91%
21,CSc1ccccc1NC(=O)CN(C)C(=O)CCc1c[nH]c2ccccc12,2.89%
22,CC(C)(C)c1ccc(OCCON2C(=O)CCC2=O)c(Cl)c1,10.3%
23,CNCCCOc1ccc(Cl)cc1C(C)(C)C,18.7%
24,CCCCNC(=O)c1cccc(NC(=O)C(=O)c2ccccc2NC(C)=O)c1,0.04%
25,Cc1ccc(-c2csc(N=C(N)N)n2)cc1,3.62%

row,Structure (SMILES),inhibition
1,COc1ccc(-c2csc(N=C(N)N)n2)cc1,4.34%
2,O=C(N1CCOCC1)N1CCN(S(=O)(=O)N2CCCCC2)CC1,5.81%
3,COc1ccc(NC2CCCN(C(=O)C3=NN(C)C(=O)CC3)C2)cc1OC (centres undefined),-1.12%
4,Cc1cccc(N2CCN(Cc3nc(-c4cccc(Cl)c4)oc3C)CC2)n1,-3.9%
5,Cc1cc(=O)c2cc(Br)ccc2[nH]1,6.88%
6,Oc1[nH]c2ccc(Br)cc2c1N=Nc1ccc(F)cc1,-81.9%
7,O=C(NCC1CCCO1)c1onc(CSc2ccc(F)c(F)c2)c1C(=O)O (centres undefined),1.53%
8,C=CCNC(=O)CN1CCC(c2nc3cc(C)c(C)cc3[nH]2)CC1,2.77%
9,O=[N+]([O-])c1ccc(/C=N/N2CCCCC2)cc1,2.58%
10,CCOc1ccc(-c2c(C(=O)N/N=C/c3ccc(OC)cc3)nnn2-c2nonc2N)cc1,-14%
11,O=C(Cc1ccc(Cl)cc1)Nc1ccc(S(=O)(=O)Nc2cnc3ccccc3n2)cc1,-6.63%
12,CC1CCCCC1NC(=O)c1ccc(NS(=O)(=O)c2ccc3[nH]c(=O)[nH]c3c2)cc1 (centres undefined),0.81%
13,CC(=O)Oc1c(C)cc(Cl)cc1C(=O)Nc1ccc([N+](=O)[O-])cc1Cl,3.87%
14,Cc1ccc(NC(=O)c2cc([N+](=O)[O-])ccc2Cl)c(O)c1,4.62%
15,CC[C@H](C)Cc1cn([C@@H](CCCCN)C(=O)NCCCCCCCCCCC(=O)N2CCNCC2)nn1,1.01%
16,CCOC(=O)N1CCN(C(=O)c2cc(COc3ccc4ncccc4c3)on2)CC1,-2.35%
17,COc1cccc(CNCCc2cccc(F)c2)c1OC,6.94%
18,COc1cccc(CNCCc2ccccc2)c1OC,15.4%
19,Fc1ccc(CNCCc2ccccc2F)cc1,20.1%
20,CCc1ccc(CNCCc2ccccc2F)cc1,19.3%
21,CCc1ccc(CNCCc2ccc(F)cc2)cc1,7.65%
22,COc1cc(OC)c(OC)cc1CNCCc1ccc(F)cc1,1.12%
23,COc1cc(OC)c(OC)cc1CNCCc1cccc(F)c1,3.05%
24,Fc1ccc(CCNCc2cccc(Cl)c2)cc1,-1.17%
